In the library only some 8% were active in any assay of this set; here they are far more common.
SW480 rerep: inducers of DNA re-replication in SW480 colon cancer cells; SW480 DNA re-replication, Hoechst DNA content imaging, 48 h; Potency, µM (top dose mostly 46.1 µM), for inactives: top-dose re-replication activation, usual class: activators; hit rate 1.8% among 340,000; further: % of control where 0% means no effect; nearly all actives have a fitted effect of over 55% in size
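SW480 cells exposed to compounds for 48 hr at 37 C, 5% CO2, then Hoechst-stained 40 min. Nuclear DNA content imaged by fluorescence scanning (405 nm excitation, 500-530 nm emission); re-replication scored as increased high-intensity nuclei.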
HT1080 IDH1KD tx: kills HT-1080 cells with IDH1 knockdown. hit rate 2% among 360,000. Potency, µM (top dose mostly 46.1 µM), for the others: at the top dose activity, negative = toxicity, hits mostly cytotoxic. HT-1080 IDH1 knockdown viability, ATP luminescence, 48 h;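 further: 0% = DMSO wells and -100% = cell-free medium wells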
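Assay cells: HT-1080 with IDH1 knockdown, 750 per well, RPMI/5% FBS. Exposure: 48 h at 37 °C following 2 h pre-incubation. Read: CellTiter-Glo luminescence; fitted concentration-response, curve class assigned.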
KB-3-1 tox: kills parental KB-3-1 adenocarcinoma cells; Potency, µM (doses to about 46.1 µM), most hits filed as cytotoxic; hit rate 1.4% among 400,000; AID 1347075; KB-3-1 viability, CellTiter-Glo ATP luminescence, 72 h; further: on the % scale 0 is the no-effect control and ±100 the full control effect; nearly all actives have a fitted effect of over 60% in size
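Here the drug-naive KB-3-1 line serves as comparator for MDR sub-line selectivity; cells received compound titrations, 72 h at 37 °C, then CellTiter-Glo readout.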
MCF10A rerep: DNA re-replication induction in MCF 10a cells | MCF 10A DNA re-replication, Hoechst nuclear intensity, 48 h | Potency, µM (titrated, usually from 46.1 µM), for inactives: at the highest dose activity, positive = re-replication, most hits filed as activators | hit rate 2.9% among 350,000; further: % of control where 0% means no effect; nearly all actives have a fitted effect of over 50% in size
KB-V1 cytotox: KB-V1 MDR subline cytotoxicity. hit rate 3.4% among 400,000. Potency, µM (doses to about 46.1 µM), usual class: cytotoxic. KB-V1 MDR cells viability, CellTiter-Glo, 72 h; further: on the % scale 0 is the no-effect control and ±100 the full control effect; nearly all actives have a fitted effect of over 60% in size
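Cells of the MDR subline KB-V1 are plated, dosed with compound at multiple concentrations, and incubated 72 h at 37 degrees C; CellTiter-Glo is then added and luminescence read after 10 min.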
HT1080-NT tox: kills 2HG-producing HT-1080-NT fibrosarcoma cells. AID 686970. hit rate 1.6% among 360,000. HT-1080-NT fibrosarcoma viability, CellTiter-Glo ATP luminescence, 48 h. Potency, µM (highest dose often 46.1 µM), for the others: top-dose activity, negative = less viability, actives largely listed as cytotoxic;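 further: NT is the 2HG producing partner of a matched IDH1 knockdown line; 0% = DMSO-treated cells and -100% = media-only wells without cells; nearly all actives have a fitted effect of over 55% in size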
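A 48-hour cytotoxicity screen used HT-1080-NT cells plated 2 hours before compound delivery. ATP-based CellTiter-Glo luminescence measured viability, normalized to DMSO and no-cell controls.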
Numbers without * were called inactive; i = inactive; ? = inconclusive; . = no result given; [ ] = another dose, or the depositor's remark. The call rests on the fitted dose curve; in most records, active means well fitted curve in the direction sought with a large enough effect; inconclusive means small, poorly fitted or top-dose-only effect, or another doubt; inactive means no such curve, though single readings can be large; an effect the other way counts as inactive or inconclusive. Potency means the concentration at half of the fitted maximal effect.

SMILES | SW480 rerep | HT1080 IDH1KD tx | KB-3-1 tox | MCF10A rerep | KB-V1 cytotox | HT1080-NT tox
Cc1ccc2nc(Cl)c(/C=C/C(=O)c3ccco3)cc2c1 | -3% | -20% | ? | ? | i | ?
O=[N+]([O-])c1ccc(N2CCOCC2)c(S(=O)(=O)N2CCOCC2)c1 | 16% | 0% | i | 21% | i | -1%
Cc1nc(C(F)(F)F)c(C(=O)NC(=O)Nc2ccccc2)s1 | -6% | -3% | i | -1% | i | -1%
O=C(NCc1ccc2c(c1)OCO2)c1ccc(CS(=O)(=O)c2ccc(Br)cc2)o1 | 2% | -5% | i | 7% | i | -6%
O=C(Nc1cc(Cl)cc(Cl)c1)c1cccc(OC(F)F)c1 | 3% | -5% | 13µM* | ? | 16µM* | -13%
CCCCNC(=O)C[C@@H]1C[C@@]2(C(=O)OCC)CCCC=C2N(Cc2ccc(Cl)cc2Cl)C1=O | . | -29% | ? | . | 9.2µM* | ?
CN(Cc1ccc(O)cc1)C1CCCCC1 | 0% | -11% | i | 6% | i | 4%
COc1ccc(N2CCN(CNC(=O)c3ccccc3)CC2)cc1 | -1% | -6% | i | 0.92µM* | i | -4%
CCn1c2ccccc2c2cc(NC(=O)COc3ccc(C)c(C)c3)ccc21 | . | . | i | . | i | .
O=C(Cc1ccccc1[N+](=O)[O-])NCCC1=CCCCC1 | 7% | 2% | i | 5% | i | 0%
CCC(=O)N1c2ccc(S(=O)(=O)N3CCC(C)CC3)cc2CC1C (stereo not drawn) | . | . | i | . | ? | .
Cc1c(NS(=O)(=O)c2ccc(C(C)(C)C)cc2)c(=O)n(-c2ccccc2)n1C | . | . | i | . | i | .
O=C(c1cc2nc(-c3ccccc3)cc(-c3ccccc3)n2n1)N1CCN(C(=O)c2ccco2)CC1 | -4% | -26% | ? | ? | 21µM* | -29%
CNC(=O)C1CCC(Cn2c(=O)c3sccc3n(CC(=O)N3CCC(C)CC3)c2=O)CC1 (stereo not drawn) | . | . | i | . | ? | .
COc1ccc(-c2cc(C(F)(F)F)nc(SCCC(=O)Nc3ccc(O)cc3)n2)cc1 | . | . | i | . | ? | .
N#C/C(=C(/O)CCl)c1nc2c(s1)CCc1ccccc1-2 | ? | ? | 4.1µM* | 13µM* | 15µM* | ?
Cc1ccc(C)c(S(=O)(=O)N2CCN(C(=O)CCC(=O)NCc3ccc(Cl)cc3Cl)CC2)c1 | -17% | -19% | i | 21µM* | i | -7%[9.24 µM]
CCCc1nnc(NC(=O)c2cc3ccccc3oc2=O)s1 | ? | -1% | i | -8% | i | 2%
CCOC(=O)c1ccccc1NC(=O)Cn1c(=O)n(Cc2nc(-c3ccccc3)no2)c(=O)c2ccccc21 | . | . | i | . | i | .
COC(=O)CSc1ccccc1C(=O)OC | 1% | -2% | i | -6% | i | 8%
Cc1cc(NC2=CC(=O)C(=O)c3ccccc32)no1 | ? | ? | ? | 13µM* | 18µM* | ?
CCCCC(=O)NC(=S)Nc1ccccc1N1CCCCC1 | ? | 9% | i | ? | i | 9%
CC(C)(C)C(=O)NC(=S)NNC(=O)c1ccc(-c2ccccc2)cc1 | ? | 7.3µM* | ? | ? | 9.2µM* | 8.2µM*
CC(C)N(C(=O)Nc1ccc2nsnc2c1)C(C)C | ? | ? | ? | 16µM* | ? | 18µM*
Fc1ccc(Nc2nc(Nc3ccc(F)cc3)nc(N3CCOCC3)n2)cc1 | . | . | i | . | i | .
COc1ccccc1Cc1c(C2CCCCC2)nc2ccc(C)cn12 | . | ? | i | . | i | 13µM*
COc1ccc2cc1Oc1ccc(cc1)CC1c3c(cc(OC)c4c3Oc3cc5c(cc3O4)CCNC5C2)CCN1C (stereo not drawn) | 0% | 18µM* | 16µM* | ? | ? | ?
O=C(CN1C(=O)COc2ccc(S(=O)(=O)N3CCOCC3)cc21)N1CCN(c2ccc(F)cc2)CC1 | . | . | i | . | ? | .
